Bioassay records from PubChem.
G9a inh – qHTS Assay for Inhibitors of Histone Lysine Methyltransferase G9a; AID 504332, 2011; Potency, µM (series often up to 102 µM), inactives show at the top dose activity, negative = inhibition, most hits filed as inhibitors; Histone-lysine N-methyltransferase EHMT2 (Homo sapiens), Q96KQ7; hit rate 8.8% among 350,000; G9a H3K9 monomethylation, AlphaScreen, 2 h; also: % is scaled to controls: 0 for no effect and ±100 for the full control effect; nearly all actives have a fitted effect of over 75% in size
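Chemiluminescent proximity detection of H3K9 monomethylation, read after 10 min bead incubation in the dark. Reaction: 20 nM G9a, 500 nM biotin-H3K9 peptide, 20 uM SAM cofactor, 2 h, room temperature, following 15 min enzyme-compound preincubation.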
JMJD2A Tudor – qHTS Assay for Inhibitors of JMJD2A-Tudor Domain. Lysine-specific demethylase 4A (Homo sapiens), O75164. AlphaScreen JMJD2A-Tudor / H3K4me3 peptide binding. Potency, µM (doses to about 114 µM), for the others: at the highest dose activity change, negative = inhibition, actives largely listed as inhibitors. hit rate 4.4% among 390,000; also: % is scaled to controls: 0 for no effect and ±100 for the full control effect; nearly all actives have a fitted effect of over 50% in size
BAZ2B block – qHTS Assay for Inhibitors of BAZ2B | Bromodomain adjacent to zinc finger domain protein 2B (Homo sapiens), Q9UIF8 | AlphaScreen BAZ2B-H3K14Ac peptide displacement | Potency, µM (doses to about 114 µM), for inactives: at the highest dose activity change, negative = inhibition, hits mostly inhibitors | hit rate 4.4% among 360,000 | AID 504333, 2011; also: % is scaled to controls: 0 for no effect and ±100 for the full control effect; nearly all actives have a fitted effect of over 60% in size
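BAZ2B (50 nM) with biotin-H3(5-23)K14Ac peptide (50 nM) in PBS pH 7.4, 0.01% Tween-20, preformed 30 min, then compound 30 min at room temperature; top concentration 110uM. AlphaScreen streptavidin donor/nickel chelate acceptor beads (10 ug/mL final), 20 min dark, signal read.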
PLK1 PBD block – qHTS for Inhibitors of PLK1-PDB (polo-like kinase 1 - polo-box domain): Primary Screen. Serine/threonine-protein kinase PLK1 (Homo sapiens), P53350. Plk1 PBD binding of FITC phosphopeptide, fluorescence polarization. Potency, µM, for the others: max response, negative = inhibition, hits mostly inhibitors. hit rate 2.8% among 360,000. AID 720504, 2013; also: series mostly up to about 57 µM; % is scaled to controls: 0 for no effect and ±100 for the full control effect; nearly all actives have a fitted effect of over 65% in size
Target sequence (P53350 whole entry, looked up, the tested form may be a part): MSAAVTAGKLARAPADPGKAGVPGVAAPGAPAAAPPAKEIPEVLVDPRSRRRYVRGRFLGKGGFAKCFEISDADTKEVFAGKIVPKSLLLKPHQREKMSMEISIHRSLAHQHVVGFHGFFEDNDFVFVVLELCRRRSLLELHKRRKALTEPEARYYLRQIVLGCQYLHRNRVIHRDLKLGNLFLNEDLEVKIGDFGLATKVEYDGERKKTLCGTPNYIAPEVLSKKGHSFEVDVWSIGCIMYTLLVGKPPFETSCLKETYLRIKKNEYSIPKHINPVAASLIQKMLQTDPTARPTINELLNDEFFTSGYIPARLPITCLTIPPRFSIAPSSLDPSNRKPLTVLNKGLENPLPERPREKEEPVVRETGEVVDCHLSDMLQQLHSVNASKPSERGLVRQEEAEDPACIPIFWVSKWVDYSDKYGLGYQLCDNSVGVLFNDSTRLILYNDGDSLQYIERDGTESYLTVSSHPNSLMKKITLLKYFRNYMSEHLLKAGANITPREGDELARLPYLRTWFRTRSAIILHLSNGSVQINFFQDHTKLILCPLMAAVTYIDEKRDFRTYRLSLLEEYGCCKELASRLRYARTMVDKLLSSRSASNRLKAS
VDR inh – Inhibitors of the vitamin D receptor (VDR): qHTS. Potency, µM, inactives show max response, negative = inhibition, most hits filed as inhibitors. hit rate 0.93% among 400,000. Vitamin D3 receptor (Homo sapiens), P11473. VDR-SRC2-3 peptide fluorescence polarization, 2 h; also: % is scaled to controls: 0 for no effect and ±100 for the full control effect
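Reagent solutions, kept cold and dark, are dispensed first; compounds are then pinned in at 23 nl, plates briefly spun, and incubated 2 h at ambient temperature. Inhibition of VDR–SRC2-3 peptide binding is read by fluorescence polarization.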
HP1b binding inh – HTS for Inhibitors of HP1-beta Chromodomain Interactions with Methylated Histone Tails; AlphaScreen HP1-beta / biotin-H3K9me3 peptide binding; AID 540317, 2011; Chromobox protein homolog 1 (Homo sapiens), P83916; Potency, µM (titrated, usually from 114 µM), for the others: top-dose activity change, negative = inhibition, actives largely listed as inhibitors; hit rate 0.56% among 390,000; also: nearly all actives have a fitted effect of over 70% in size
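HP1-beta protein (50 nM final) preincubated 30 min at room temperature with biotinylated H3(1-18)K9me3 peptide (50 nM) in PBS pH 7.4, 0.01% Tween-20, then compound added for 30 min. AlphaScreen streptavidin donor/nickel chelate acceptor beads (10 ug/mL final), 30 min dark, luminescence read.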
Numbers without * were called inactive; u = inconclusive; x = no result shown; [ ] = another dose, or the depositor's remark. In the library only some 11% were active in any assay of this set; here they are far more common. Calls follow the shape of the dose curve; as a rule, active = well fitted curve in the direction sought with a large enough effect; inconclusive = small, poorly fitted or top-dose-only effect, or another doubt; inactive = no such curve, though single readings can be large; an effect the other way counts as inactive or inconclusive. Potency is read from the fitted curve at half-maximal effect.

SMILES | G9a inh | JMJD2A Tudor | BAZ2B block | PLK1 PBD block | VDR inh | HP1b binding inh
COc1ccc(Cl)cc1NC(=O)CN(C1CCCCC1)S(C)(=O)=O | -43%[12.7 µM] | u | 3% | 30µM* | 3% | -13%
COC(=O)c1cc2occc2n1Cc1nc(-c2ccc(Cl)cc2)oc1C | -6%[59 µM] | -2% | -2% | 30µM* | u | 29%
CC(OC(=O)C1CCN(S(=O)(=O)c2ccc(Cl)cc2)CC1)C(=O)NC1CCCCC1C (stereo unspecified) | u | -14% | -17% | -7% | -17% | 31%
Cc1ccc(Cn2ncc3c(N4CCN(c5ccc(C)cc5)CC4)ncnc32)cc1 | u | -17% | -6% | 3% | 15% | 27%
Cc1cccc(NC(=O)C2C3C=CC(O3)C2C(=O)O)c1C (stereo unspecified) | 35µM* | -32% | -5% | 4% | 1% | 47%
COc1ccc(OC)c(C2C(C(=O)c3sc(C)nc3C)=C(O)C(=O)N2CCN2CCOCC2)c1 (stereo unspecified) | 45µM* | -10% | 2% | -4% | -6% | 39%
Cc1cc2c(NCCc3ccccc3)ncnc2s1 | 50µM* | 3% | u | 3% | -5% | 34%
NC(=O)c1ccc(C(F)(F)F)cn1 | 21%[59 µM] | 4% | 1% | 1% | -3% | 16%
COc1ccc(C(=O)N/N=C(/C)c2cccc(NC(=O)c3ccncc3)c2)cc1OC | -2%[0.501 µM] | -12% | -8% | -18% | -2% | 20%
CN1CCN(C(=O)CN(c2ccccc2)S(=O)(=O)N(C)C)CC1 | 2% | -14% | -17% | -10% | -18% | 30%
Clc1ccc(Sc2cc(Cl)c(Cl)cc2Cl)cc1 | x | x | x | x | 5% | x
COc1ccc(CCNCC(=O)Nc2ccccc2C(F)(F)F)cc1 | 2.5µM* | 3.2µM* | 50µM* | 27µM* | -26% | u
Cc1c(-c2cc(C(=O)O)c3ccccc3n2)cnn1C | 45µM* | -12% | -39% | -4% | 18% | 32%
O=C(CNc1ccc2ccccc2c1)N/N=C/c1cc2ccccc2nc1Cl | 10µM* | u | u | -1% | 1% | -13%
O=[N+]([O-])c1ccc(SCc2c(F)cccc2Cl)nc1 | x | 56µM* | u | -6% | 0% | -21%
CN(CC[C@@H](Oc1ccc(-c2ccccc2)cc1)c1ccc(F)cc1)CC(=O)O | x | x | x | x | -8% | x
CC(OC(=O)CCN=C1NS(=O)(=O)c2ccccc21)C(=O)N(C)C1CCCCC1 (stereo unspecified) | 3% | -3% | -3% | 2% | -9% | 39%
O=C1c2ccccc2C(=O)N1CN(C(=O)COc1ccccc1)c1ccccc1 | 1%[59 µM] | -13% | 5% | -7% | -16% | 34%
COc1ccc(NC(=O)Cn2nnc(C(=O)NCc3cccs3)c2N)cc1Cl | 18% | -31% | -22% | -8% | -5% | 49%
COc1ccc(-n2c(=S)[nH]c3cc(C(=O)N4CCN(c5ccccc5)CC4)ccc3c2=O)cc1 | -2% | -6% | -11% | -6% | -7% | 38%
COc1ccc(-c2csc(Nc3ccccc3)[n+]2Cc2ccccc2)cc1 | 16µM* | -3% | x | -2% | u | u
COc1cc(/C=N/NC(=O)C(Cc2c[nH]c3ccccc23)NC(=O)OCC(C)C)cc([N+](=O)[O-])c1OCc1ccccc1 (stereo unspecified) | u | -17% | -37% | 3% | -13% | 27%
CCOc1cc(/C=C(\C#N)C(=O)Nc2ccccc2C(=O)O)ccc1OC(=O)c1ccc(C)cc1 | x | 50µM* | 2% | 19µM* | u | 14%
CCn1c(SCC(=O)NNC(=S)Nc2ccc(C)cc2)nnc1-c1ccc(Cl)cc1 | 10µM* | -22% | -1% | -2% | -13% | 19%
CCOc1ccccc1CN1CCc2nc(N3CCN(c4ccccc4F)CC3)ncc2C1 | u | 79µM* | 56µM* | x | 19% | -5%
